In the supplement of paper PMC3334620:
In all, about 33,000 sequences were measured (“E-score (-0.5 to 0.5)”: median about -0.0014, highest 2% from about 0.25 on). Only a selection was taken, and the highest values are over-represented in it overall.

The sequences below were run against T1, Cad1 (UniProt P24813) (assay: PBM E-score (8-mer binding enrichment) (E-score (-0.5 to 0.5)); higher = stronger / more preferred TF binding). Conditions: protein concentration: 100 nM; construct: GST-full length.
T1 sequence: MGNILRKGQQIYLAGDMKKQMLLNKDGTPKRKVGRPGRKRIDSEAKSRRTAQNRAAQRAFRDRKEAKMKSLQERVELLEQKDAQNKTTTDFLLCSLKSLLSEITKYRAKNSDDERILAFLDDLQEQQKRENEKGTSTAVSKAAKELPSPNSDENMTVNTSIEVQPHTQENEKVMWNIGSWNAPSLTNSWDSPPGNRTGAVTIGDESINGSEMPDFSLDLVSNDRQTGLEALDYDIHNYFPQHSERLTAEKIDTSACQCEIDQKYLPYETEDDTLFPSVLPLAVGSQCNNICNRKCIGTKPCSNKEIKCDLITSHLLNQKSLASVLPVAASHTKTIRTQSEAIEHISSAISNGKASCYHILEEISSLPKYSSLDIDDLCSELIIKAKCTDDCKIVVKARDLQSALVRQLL
Summary of the method: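 Masliner-normalised scans of fluorescent anti-GST signal were the basis for scoring. That signal came from GST-tagged yeast transcription factors applied at about 100-200 nM to double-stranded universal all-10-mer Agilent arrays on fresh or once-stripped slides. Each ungapped eight-base word, pooled with its reverse complement, received an E-score from the Universal PBM Analysis Suite.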

| Sequence | PBM E-score |
| --- | --- |
| GTGTCACA | 0.252 |
| ACCGCGAG | -0.00282 |
| CAAGTACG | -0.268 |
| AAAAATTA | 0.254 |
| ATTAGATG | 0.263 |
| CTAAGATA | -0.0701 |
| ACCAGATG | -0.0464 |
| CACTTAAC | 0.00927 |
| CAGATGCC | -0.141 |
| ACTCGACT | -0.153 |
| ATATAATC | 0.0826 |
| ACATTATG | 0.0893 |
| GCGCGAAA | 0.308 |
| CATCTGGA | -0.165 |
| CTATTAGA | -0.057 |
| ATTACGAA | 0.327 |
| AGGTAAAG | 0.267 |
| CAGGTCTC | -0.164 |
| GGACGTTA | 0.0449 |
| ATTACATA | 0.296 |
| ATCTTTCC | 0.0734 |
| AGATGGGA | -0.204 |
| CAATTTAA | 0.156 |
| TCACAGGA | -0.0436 |
| CAACAGGA | -0.182 |
| TACTTGAA | 0.0482 |

| Sequence | PBM E-score |
| --- | --- |
| CGACCATA | -0.0443 |
| AACTAATT | 0.217 |
| GTCAGCAC | 0.261 |
| ACATGTAT | 0.204 |
| CACAATTA | 0.00794 |
| CGCTAGCA | -0.0293 |
| AATATTAT | 0.194 |
| AACCAATG | 0.109 |
| ATACCATA | 0.27 |
| ATTCGTTG | 0.258 |
| CGTGATCA | 0.123 |
| GCGGGTAC | 0.0345 |
| CTATATAG | 0.0376 |
| CGGGGGAG | -0.432 |
| TGGAACAA | 0.144 |
| ATATTTAG | 0.255 |
| CTCCCTGA | -0.247 |
| GCCTGAGA | -0.169 |
| GATAATGA | 0.167 |
| AATATTCG | 0.273 |
| AATTTAAT | 0.252 |
| TTCAAAAA | -0.0855 |
| ATTATAAC | 0.0512 |
| CATAATTA | 0.279 |
| AATTTAAC | 0.124 |
| CTTGGCTC | -0.149 |

| Sequence | PBM E-score |
| --- | --- |
| AACGCGCG | 0.282 |
| CGATGAAG | -0.0787 |
| AGATTACT | 0.184 |
| AGTGGCGG | -0.014 |
| AACAGGGC | 0.0552 |
| AATCGATA | 0.288 |
| ACACTAAA | 0.144 |
| ACCGCCTG | -0.142 |
| CATTTATA | 0.021 |
| AGCGCTTA | 0.336 |
| AGTACACA | 0.0961 |
| CTTTAATC | -0.00133 |
| GTAGGAGA | -0.124 |
| CATTAATA | 0.297 |
| TCTGACAA | 0.25 |
| AGACTTCG | -0.0445 |
| ATGAGTAG | 0.0743 |
| CAGCGCTG | 0.263 |
| CTTGTTAA | -0.0916 |
| AAAGGACT | -0.224 |
| CAAATATG | 0.135 |
| AATCCGCG | 0.13 |
| CCAGAGCA | -0.00085 |
| CAGGGAAA | -0.054 |
| GTCAGCAA | 0.295 |
| CTTTACCA | 0.00321 |

| Sequence | PBM E-score |
| --- | --- |
| ACGCCCAT | -0.0524 |
| AAGCCGGT | -0.024 |
| ATTGTCAC | 0.0726 |
| CTCGCGAA | 0.0936 |
| CATACTGA | 0.103 |
| GATTACAA | 0.294 |
| CTGAGGCC | -0.0469 |
| CGGGTGGA | -0.0447 |
| CCGCCCTA | -0.00222 |
| GTTATATA | 0.232 |
| GGTCGCGA | 0.273 |
| ATGAATAG | 0.0469 |
| GTATCATA | 0.288 |
| ACCCGCGC | 0.256 |
| CAAATATA | -0.0118 |
| CAGTCTGA | 0.0314 |
| GATTTCGC | 0.28 |
| CGGAAACG | -0.0175 |
| CCGCATTA | 0.172 |
| AACCGCGA | 0.287 |
| TTAACAAA | 0.0927 |
| ACCACACC | -0.169 |
| GTGACAAA | 0.229 |
| AACGAAAT | 0.303 |
| AGTAACAA | 0.082 |
| ATTGAATA | 0.281 |

| Sequence | PBM E-score |
| --- | --- |
| CCGCCGTC | 0.117 |
| ACGAGACC | -0.00034 |
| AAGCCCAC | -0.0637 |
| CTTAATAA | 0.383 |
| GATCAAAA | 0.144 |
| ATGGTCCC | -0.189 |
| CCGTTAAC | 0.0965 |
| ACGCGCGC | 0.216 |
| GGCTGGTA | -0.18 |
| ATCTCGCA | 0.0847 |
| CGTTGGTA | 0.141 |
| CGCAACGA | -0.00619 |
| CCCGCGGG | 0.0407 |
| ACCGTCAC | -0.176 |
| ATGACATA | 0.267 |
| GTTGACAA | 0.166 |
| AACTAGCC | -0.0573 |
| ATTAATAC | 0.199 |
| GATTTCGA | -0.0223 |
| ATTTATTA | 0.186 |
| AATAAATA | 0.313 |
| ATCCGGAA | 0.22 |
| CCGGGTAG | 0.00529 |
| CTAATTAG | 0.41 |
| GACGTTAA | 0.245 |
| GGCGGTAC | -0.0694 |

| Sequence | PBM E-score |
| --- | --- |
| TGCCGCCA | 0.0461 |
| ATTATAAT | 0.227 |
| AATTAATC | 0.227 |
| AGCTTGAG | -0.123 |
| TAATAATA | 0.29 |
| GGATCCGA | -0.00022 |
| AAGCAGAG | -0.111 |
| AATTTGGG | 0.0286 |
| CTGCATTA | 0.014 |
| AAATTTGA | 0.325 |
| ATTAATCA | 0.436 |
| CAATCGAA | 0.0916 |
| GGACTTGA | -0.232 |
| ATTATAAG | 0.186 |
| AGTCAGGA | 0.141 |
| ACAACTAT | 0.0919 |
| GATTAAAA | 0.214 |
| AAAATTAG | 0.269 |
| GGGATGCA | -0.167 |
| TAACACTA | 0.265 |
| AATTAGAC | 0.0936 |
| ATCCAACC | -0.0228 |
| CTAACGGC | 0.00942 |
| GAAAATTA | 0.13 |
| CTATGATA | 0.0824 |
| CCGGTAGC | -0.164 |

| Sequence | PBM E-score |
| --- | --- |
| CTTCCATA | -0.244 |
| ATAAATTC | 0.091 |
| GCTTATAA | 0.235 |
| CTCGAAGC | 0.00892 |
| GCACGTGA | 0.0273 |
| CCTAGCAA | -0.0559 |
| GGTAACAA | 0.261 |
| GTTACTCA | 0.182 |
| AGCGCTAC | -0.068 |
| GAGTCCGC | -0.377 |
| GAGTAACA | -0.00744 |
| GCCTCAGC | -0.0857 |
| AAGATAGA | 0.0137 |
| ACTAAAAT | 0.255 |
| CCAATCGC | 0.0869 |
| CGCGTGAC | 0.056 |
| CAAGCAAA | 0.0203 |
| CTTGGCTA | 0.134 |
| ATCACCAC | 0.245 |
| CTAGCCCC | -0.0928 |
| CCCGCGCC | -0.118 |
| CCCGTATC | -0.15 |
| AATTATCG | 0.247 |
| CCGCTTAC | 0.184 |
| ATTCACGC | 0.0118 |
| ACGCCTAT | -0.161 |

| Sequence | PBM E-score |
| --- | --- |
| ATATACTA | 0.259 |
| ATAAGCGC | 0.139 |
| GTCAGACA | 0.116 |
| CACGACTA | -0.148 |
| AATAAAGA | 0.195 |
| CTTAGAGC | -0.0659 |
| ATTACTCG | 0.221 |
| CGTCCGTA | -0.0771 |
| ACTAATTC | 0.306 |
| ATAACGGA | 0.155 |
| GTTCCGCA | 0.252 |
| AAACGATA | 0.128 |
| ATCAGAGA | -0.0164 |
| CTATCTTA | 0.0111 |
| GATACACA | 0.0908 |
| CACGCGAG | 0.239 |
| ACGGATAA | 0.0973 |
| AGCTAGCT | 0.162 |
| ATATTATC | 0.096 |
| CTTCAATC | -0.066 |
| CAGCGGCA | -0.0412 |
| TGGCGCCA | 0.198 |
| CGCGCGCA | 0.242 |
| GGTTAGTA | 0.219 |
| CTATTAAA | 0.00283 |
| CAACCGAA | 0.168 |

| Sequence | PBM E-score |
| --- | --- |
| AAAGCCAA | -0.0764 |
| CCATATGA | -0.0943 |
| TAACTGAA | -0.0483 |
| AATACACA | 0.144 |
| GATTTTTA | -0.0272 |
| CTTTGTCC | 0.058 |
| CGCACTAA | 0.155 |
| CTGAAGAA | -0.18 |
| AAATTTTC | 0.0644 |
| AACTAATC | 0.179 |
| AATCAGCG | 0.211 |
| CCTTATAG | -0.219 |
| GTAAATTA | -0.053 |
| CACTAGAA | -0.0573 |
| AGCACTAA | 0.094 |
| AGCTCGCG | 0.262 |
| CTACCTCA | -0.107 |
| CTTCGCGA | 0.143 |
| ATGATTAC | 0.192 |
